Structures can show the parent of a compound that is named as a salt.
Test system: MDA-MB-468
Assay: phospho-S6 immunofluorescence (DAPI-normalised), per-plate z-score; higher = higher phospho-S6 signal (less pathway suppression)
Conditions: 24 h
Protocol: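 GPCR-targeted compound library (MedChemExpress HY-L006) tested on MDA-MB-468 PTEN-null TNBC cells in 384-well plates at 0.1, 1 or 10 uM, combined with vehicle, GDC0941 450 nM or lapatinib 1 uM, for 24 h. Phospho-S6 (S240/244) immunofluorescence normalised to DAPI and expressed as a per-plate z-score; values are the mean of biological triplicates.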

Structure (SMILES)	phospho-S6 immunofluorescence (z-score) (co-treatment: GDC0941 450 nM)	phospho-S6 immunofluorescence (z-score) (co-treatment: lapatinib 1 uM)	phospho-S6 immunofluorescence (z-score) (co-treatment: vehicle)
Nc1nc(-c2nn(Cc3ccccc3F)c3ncccc23)ncc1C1CC1 (compound 10 µM)	1.07	2.78	-0.52
Cn1cc(C(=O)[C@@H]2CCc3[nH]cnc3C2)c2ccccc21 [Ramosetron (Hydrochloride)] (compound 10 µM)	-1.27	0	-0.92
CNC(=O)c1cnn(-c2nc(N)c3ncn([C@@H]4O[C@H](CO)[C@@H](O)[C@H]4O)c3n2)c1 [Regadenoson] (compound 10 µM)	1.19	1.71	0.29
N#Cc1ccc2[nH]cc(CCCCN3CCN(c4ccc5oc(C(N)=O)cc5c4)CC3)c2c1 [Vilazodone] (compound 10 µM)	0.37	0.11	1.24
Cc1cccn2c(=O)c(C=C(C#N)c3nc4ccccc4s3)c(Oc3ccc(F)cc3)nc12 (compound 10 µM)	0.33	1.14	-0.48
CCCSc1nc(N[C@@H]2C[C@H]2c2ccc(F)c(F)c2)c2nnn([C@@H]3C[C@H](OCCO)[C@@H](O)[C@H]3O)c2n1 [Ticagrelor] (compound 10 µM)	-1.29	0.02	1.13
Cc1nccn1CCC(C(N)=O)(c1ccccc1)c1ccccc1 [Imidafenacin] (compound 10 µM)	-0.05	0.38	0.28
N=C(N)N/N=C/c1c(Cl)cccc1Cl [Guanabenz (Acetate)] (compound 10 µM)	0.61	-0.12	-0.2
CN(C)CCCN1c2ccccc2Sc2ccc(Cl)cc21 [Chlorpromazine (hydrochloride)] (compound 10 µM)	0.58	-1.09	3.4
N=C(N)NCCC[C@H](NC(=O)[C@H](Cc1ccccc1)NC(=O)[C@@H]1CCCN1C(=O)[C@H](CO)NC(=O)[C@H](Cc1ccccc1)NC(=O)CNC(=O)[C@@H]1CCCN1C(=O)[C@@H]1CCCN1C(=O)[C@@H](N)CCCNC(=N)N)C(=O)O [Bradykinin] (compound 10 µM)	-0.14	0.5	-0.36
O=S(=O)(c1ccccc1)c1cnc2c(N3CCNCC3)cccc2c1 (compound 10 µM)	0.13	-2.25	0.76
COC(=O)CCc1ccc(OCC(O)CNC(C)C)cc1 (stereo not drawn) [Esmolol (hydrochloride)] (compound 10 µM)	1.52	0.09	-0.19
CC(C)NCC(O)COc1ccc(CC(N)=O)cc1 (stereo not drawn) [Atenolol] (compound 10 µM)	0.35	1.32	0.52
CCCCN1CCC(CNC(=O)c2c3n(c4ccccc24)CCCO3)CC1 [Piboserod] (compound 10 µM)	-0.39	-0.44	0.08
Nc1nccc(/C=C/c2ccccc2)n1 (compound 10 µM)	-1.32	-0.81	0.3
C[C@H](NC(=O)CNC(=O)c1cccc(Cl)c1)c1ccccc1 (compound 10 µM)	0.04	0.45	0.46
Clc1ccccc1CN1CCc2sccc2C1 [Ticlopidine (hydrochloride)] (compound 10 µM)	-1.14	-0.33	-0.63
c1ccc(CC2=NCCN2)cc1 [Tolazoline (hydrochloride)] (compound 10 µM)	1.08	0.41	0.92
CC[C@@H](Nc1c(Nc2cccc(C(=O)N(C)C)c2O)c(=O)c1=O)c1ccc(C)o1 (compound 10 µM)	0.29	-0.41	2.26
CN(C)CCc1c[nH]c2ccc(C[C@H]3COC(=O)N3)cc12 [Zolmitriptan] (compound 10 µM)	0.87	0.6	-0.48
Cn1c(=O)c2c(ncn2CC(O)CO)n(C)c1=O (stereo not drawn) [Diphylline] (compound 10 µM)	-0.54	-0.14	-0.15
CCCN(CCc1cccs1)C1CCc2c(O)cccc2C1 (racemic) [rac-Rotigotine (Hydrochloride)] (compound 10 µM)	-0.62	0.67	-0.11
Nc1nc(NCCc2ccc(O)cc2)nc2nc(-c3ccco3)nn12 (compound 10 µM)	-1.88	0.67	1.01

Structure (SMILES)	phospho-S6 immunofluorescence (z-score) (co-treatment: GDC0941 450 nM)	phospho-S6 immunofluorescence (z-score) (co-treatment: lapatinib 1 uM)	phospho-S6 immunofluorescence (z-score) (co-treatment: vehicle)
NC(=O)NC1NC(=O)NC1=O (stereo not drawn) [Allantoin] (compound 10 µM)	0.67	0.13	-0.01
CC(NCCc1ccc(O)cc1)C(O)c1ccc(O)cc1 (stereo not drawn) [Ritodrine (hydrochloride)] (compound 10 µM)	-0.01	1.26	0.06
CCCN(CCN1CCN(c2ccccc2OC)CC1)C1CCc2ncsc2C1 (stereo not drawn) [ST-836 (hydrochloride)] (compound 10 µM)	0.29	-0.62	0.1
CNc1nc(NCc2ccc(NS(C)(=O)=O)cc2Cl)cc(-c2ccccn2)n1 (compound 10 µM)	-3.45	-5.07	-4.83
CCOCCn1c(C2CCN(CCc3ccc(C(C)(C)C(=O)O)cc3)CC2)nc2ccccc21 [Bilastine] (compound 10 µM)	0.51	0.94	-0.28
COc1ccc(NS(=O)(=O)c2sc3ccc(Cl)cc3c2C)cc1N1CCNCC1 (compound 10 µM)	0.28	-1	0.35
OC[C@H]1O[C@@H](n2cnc3c(NCc4ccc(O)cc4)ncnc32)[C@H](O)[C@@H]1O [N6-(4-Hydroxybenzyl)adenosine] (compound 10 µM)	-0.95	1.31	0.96
CC(=O)OCC(=O)[C@@]1(O)CC[C@H]2[C@@H]3CCC4=CC(=O)CC[C@]4(C)[C@H]3[C@@H](O)C[C@@]21C [Hydrocortisone (acetate)] (compound 10 µM)	-0.25	1.4	-0.24
CCCCc1ncc(/C=C(\Cc2cccs2)C(=O)O)n1Cc1ccc(C(=O)O)cc1 [Eprosartan (mesylate)] (compound 10 µM)	0.37	0.05	0.01
CN1N=C2CCN(C(=O)[C@@H](COCc3ccccc3)NC(=O)C(C)(C)N)C[C@@]2(Cc2ccccc2)C1=O [Capromorelin (Tartrate)] (compound 10 µM)	-0.05	-0.67	-0.14
CCCCc1nc(C)c(CC(=S)N(C)C)c(=O)n1Cc1ccc(-c2ccccc2-c2nnn[nH]2)cc1 [Fimasartan] (compound 10 µM)	0.34	1.66	-0.04
C[N+](C)(C)CCOC(N)=O [Carbamoylcholine (chloride)] (compound 10 µM)	0.06	0.02	0.87
COc1ccc(C2CC(c3ccccc3)=NN2c2ccc(S(N)(=O)=O)cc2)cc1 (stereo not drawn) (compound 10 µM)	-3.22	-0.2	-6.71
CCC/N=C1\S/C(=C\c2ccc(OC[C@H](O)CO)c(Cl)c2)C(=O)N1c1ccccc1C [Ponesimod] (compound 10 µM)	-0.8	0.52	1.07
OC(CCCN1CCCCC1)(c1ccccc1)c1ccccc1 [Diphenidol (hydrochloride)] (compound 10 µM)	0.19	1.09	0.38
Cn1c(=O)c2c(ncn2CC(=O)O)n(C)c1=O [Acefylline] (compound 10 µM)	0.4	0.37	-0.98
O=C(O[C@H]1CN2CCC1CC2)N1CCc2ccccc2[C@@H]1c1ccccc1 [Solifenacin (hydrochloride)] (compound 10 µM)	0.75	1.12	-1.36
CC(C)Cc1ccc([C@@H](C)C(=O)NS(C)(=O)=O)cc1 [Reparixin] (compound 10 µM)	0.03	0.34	-1.14
CN(C)CC/C=C1/c2ccccc2Sc2ccc(Cl)cc21 [Chlorprothixene] (compound 10 µM)	0.1	-3.66	0.41
COc1ccccc1N1CCN(CCN(C(=O)C2CCCCC2)c2ccccn2)CC1 (compound 10 µM)	-0.49	0.26	-0.79
CC(=O)OC(C)C[N+](C)(C)C (stereo not drawn) [Methacholine (chloride)] (compound 10 µM)	0.63	0.47	1
CC1(C)CN2C(CSC(=NC3CCCCC3)NC3CCCCC3)=CSC2=N1 [IT1t (dihydrochloride)] (compound 10 µM)	-2.08	-0.41	-1.11
CCOC(=O)N1CCC(=C2c3ccc(Cl)cc3CCc3cccnc32)CC1 [Loratadine] (compound 10 µM)	-1.77	-0.82	-1.25

Reference: the supplement of paper PMC7411640
